Bioassay records as filed in PubChem.
NPC1 promoter act = activates the NPC1 promoter; Potency, µM (series often up to 9.22 µM), for the others: at the highest dose activation, hits mostly activators; Huh7 NPC1 promoter luciferase reporter, 24 h; hit rate 2.4% among 320,000; note: % of control where 0% means no effect; nearly all actives have a fitted effect of over 60% in size
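In 1536-well qHTS, Huh7 cells harboring an NPC1 promoter–luciferase construct received compound for 24 h; activation was quantified by luminescence following luciferase reagent addition.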
SMN2 splice up = increases expression of the SMN2 splice variant; HEK293 SMN2-luciferase splicing reporter, luminescence, 30-36 h; Potency, µM (doses to about 46.1 µM), for the others: at the top dose activity change, positive = activation, most hits filed as activators; hit rate 2.8% among 210,000; note: % of control where 0% means no effect; nearly all actives have a fitted effect of over 55% in size
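qHTS luciferase splicing reporter: luminescence rises when SMN2 exon 7 is included in transfected HEK293 cells. Compound exposure lasted 30-36 h at 37C, with 4.5 mM final sodium butyrate as control, followed by a ONE-Glo read.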
ELG1 genotoxic = induces genotoxicity in HEK293T cells with luciferase-tagged ELG1. Potency, µM (top dose mostly 46 µM), for inactives: top-dose activity change, positive = activation, hits mostly activators. HEK293T ELG1-luciferase reporter, luminescence, 16 h. AID 504466. hit rate 1.3% among 330,000; note: % of control where 0% means no effect; nearly all actives have a fitted effect of over 60% in size
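Genotoxicity was scored as increased ELG1-luciferase reporter signal, measured by ONE-Glo luminescence (30 min, room temperature). Compound or vehicle exposure of the HEK293T reporter cells lasted 16 hr at 37°C.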
FLuc counter = inhibits or activates purified firefly luciferase, miR-21 counter-screen | hit rate 6.9% among 360,000 | purified FLuc, Km substrates, luminescence inhibition | P08659 | Potency, µM (titrated, usually from 57.5 µM), for the others: at the highest dose activity change, negative = inhibition, actives largely listed as inhibitors;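 note: plate controls were vehicle for no effect and reference inhibitor for full effect; nearly all actives have a fitted effect of over 55% in size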
Target sequence (P08659 whole entry, looked up): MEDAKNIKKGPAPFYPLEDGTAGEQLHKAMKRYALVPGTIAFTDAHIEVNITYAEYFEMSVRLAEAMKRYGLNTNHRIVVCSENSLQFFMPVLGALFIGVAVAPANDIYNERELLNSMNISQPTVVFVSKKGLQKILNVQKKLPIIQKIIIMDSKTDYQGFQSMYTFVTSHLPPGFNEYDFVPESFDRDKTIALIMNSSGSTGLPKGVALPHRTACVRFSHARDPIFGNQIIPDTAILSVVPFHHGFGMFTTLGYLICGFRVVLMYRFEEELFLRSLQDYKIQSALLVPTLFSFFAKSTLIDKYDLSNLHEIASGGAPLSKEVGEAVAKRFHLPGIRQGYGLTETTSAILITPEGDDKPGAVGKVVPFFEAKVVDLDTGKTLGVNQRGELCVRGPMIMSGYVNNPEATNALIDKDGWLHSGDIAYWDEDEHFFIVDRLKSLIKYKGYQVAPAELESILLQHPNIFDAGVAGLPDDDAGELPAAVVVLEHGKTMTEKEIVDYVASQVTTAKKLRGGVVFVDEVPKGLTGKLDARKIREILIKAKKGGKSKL
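Purified P. pyralis luciferase, 10 nM final, with Km-level 10 uM D-luciferin and 10 uM ATP in 50 mM Tris acetate pH 7.5, 10 mM Mg acetate, 0.01% Tween-20, 0.05% BSA; 6-point qHTS titration about 60 µM downward; luminescence read.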
Rab9 promoter act = activates the Rab9 promoter; Huh7 Rab9 promoter-luciferase reporter, luminescence, 24 h; Potency, µM (highest dose often 9.22 µM), inactives show at the top dose activation, negative = inhibition, hits mostly activators; hit rate 2.8% among 320,000; note: % of control where 0% means no effect; nearly all actives have a fitted effect of over 60% in size
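Stable Rab9-luc Huh7, 1500 cells/well, 2 h settle; cmpd in DMSO, 24 h, 37 °C/5% CO2; luciferase reagent 10 min RT; luminescence.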
ELG1 repair inh = ELG1-dependent DNA repair inhibition; HEK293T ELG1-luciferase reporter, luminescence, 16 h; DNA damage induced by 5-fluorouridine; AID 504467; hit rate 2.3% among 330,000; Potency, µM (series often up to 46.1 µM), for the others: top-dose activity change, negative = inhibition, actives largely listed as inhibitors; note: % is set by controls: 0 for no effect and ±100 for the full control effect; nearly all actives have a fitted effect of over 55% in size
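Overnight (16 hr) co-exposure of 2,000 cells/well to 5-fluorouridine and compound at 37 °C preceded detection. Luciferase was quantified via ONE-Glo luminescence; loss of signal denotes inhibition.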
* marks the source's active call; other numbers are inactive results; u = inconclusive; x = no result given; [ ] = another dose, or the depositor's remark. Rows were chosen to be rich in hits. Some 9.2% of all compounds tested hit in one or more screens of this group. Calls come from the whole dose curve; as a rule, active = well fitted curve in the direction sought with a large enough effect; inconclusive = small, poorly fitted or top-dose-only effect, or another doubt; inactive = no such curve, though single readings can be large; an effect the other way counts as inactive or inconclusive. Potency is the fitted concentration of half-maximal effect.

SMILES	NPC1 promoter act	SMN2 splice up	ELG1 genotoxic	FLuc counter	Rab9 promoter act	ELG1 repair inh
COc1ccc(C(=O)c2c(N)sc3c2CCN(C(=O)OC(C)(C)C)C3)cc1	2%	x	-14%	1%	-5%	23µM*
CSc1nc(N)c2ncn([C@@H]3O[C@H](COP(=O)(O)OP(=O)(O)OP(=O)(O)O)[C@@H](O)[C@H]3O)c2n1	2%[46.1 µM]	4%	x	x	1%[46.1 µM]	x
CC1=C(C(=O)Nc2ccc(C)cc2C)C(c2ccc([N+](=O)[O-])cc2)n2ncc(C(=O)Nc3ccc(F)cc3)c2N1 (centres undefined)	x	x	x	0%	x	x
S=C(Nc1ccc(Cl)cc1)N1CCCCC1	7%	12%	1%	12µM*	1%	30%
CC1Cc2ccccc2N1C(=O)Cn1nnc(-c2ccccc2NC(=O)C2CCC2)n1 (centres undefined)	-1%	-34%	-7%	1%	-4%	23µM*
CCOC(=O)c1c(C)[nH]c(N=Nc2ccc(OC)cc2)c1C	3.5µM*	x	u	7.6µM*	u	u
O=C(O)c1cccc(N2C(=O)/C(=C/c3ccc([N+](=O)[O-])cc3)C=C2c2ccccc2)c1	0%	-15%	-4%	24µM*	7%	u
COc1ccc(C(=O)NCC(=O)OCC(=O)NC23CC4CC(CC(C4)C2)C3)cc1	x	x	4%	x	x	u
CN(C)S(=O)(=O)c1ccc(N2CCCC2)c(C(=O)NNC(=O)c2ccccc2)c1	-7%	x	3%	3%	-2%	-19%
Cn1nccc1C(=O)N/N=C/c1c(O)ccc2ccccc12	-29%	x	u	u	-42%	u
CCC(c1nnnn1CS(=O)(=O)c1ccc(C)cc1)N1CCN(c2nc3ccccc3s2)CC1 (centres undefined)	1%	-47%	-10%	-1%	-14%	8.2µM*
O=C(COc1cccc(Br)c1)Nc1ccc(Cl)c(S(=O)(=O)N2CCOCC2)c1	x	x	-9%	x	x	23µM*
O=C(Nc1ccc(-c2nc3ccccc3o2)c(O)c1)c1cc(Cl)ccc1Cl	x	5%	x	u	x	x
CC1(C)Cc2c(c(-c3ccco3)nc3sc4c(NCC5CCCO5)ncnc4c23)CO1 (centres undefined)	-3%	-14%	2%	2%	-3%	7.3µM*
CC(=O)Nc1ccc(N2N=C(C)C(N=Nc3ccccc3)C2=O)cc1 (centres undefined)	3%	u	5%	u	22%	u
CCC1CCCCN1C(=O)CCNS(=O)(=O)c1ccc2c(c1)oc(=O)n2C (centres undefined)	-2%	x	1%	4%	-3%	7%
Nc1ccccc1S(=O)(=O)NC1=NCCCCC1	0%	x	-1%	-1%	0%	0%
CCOc1ccc(-n2nc3cc(C)c(NC(=O)CC)cc3n2)cc1	x	-10%	x	u	x	x
COc1ccccc1N(C)S(=O)(=O)c1ccc(C(=O)Nc2cccc(Br)c2)cc1	x	x	-18%	x	x	18µM*
CCOC(=O)N1CCc2c(sc(NCc3sccc3C)c2C(=O)Nc2ccc(OC)cc2OC)C1	x	x	x	11µM*	x	x
Clc1ccc(/C=C/c2ncc3ccccn23)cc1	1.6µM*	x	u	6.7µM*	1µM*	u
COc1ccc(C(=O)Nc2nc3ccccc3s2)cc1	0.63µM*	x	-5%	0.24µM*	0.28µM*	u
CCSc1ncc(/C=N/Nc2ccc(F)cc2)n1C	u	11µM*	27%	11µM*	u	u
O=C(Nc1ccc2oc(-c3ccc4ccccc4c3)nc2c1)c1ccc2c(c1)OCCO2	u	-35%	7%	-1%	u	u
COc1ccc2c(Cl)c(C(=O)NN)sc2c1	1%	-20%	-5%	u	-1%	-2%
SMILES	NPC1 promoter act	SMN2 splice up	ELG1 genotoxic	FLuc counter	Rab9 promoter act	ELG1 repair inh
CCOC(=O)COc1ccc(CC)cc1C(=O)c1ccn2nc(-c3ccccc3)cc2n1	x	13%	x	4%	x	x
CCN(CC)C(=O)c1ccc2c(c1)N(Cc1ccccc1F)C(=O)c1ccccc1S2=O (centres undefined)	x	-28%	x	-2%	x	x
CC(C)(C)c1ccc(OCc2ccc(C(=O)N/N=C/c3ccc([N+](=O)[O-])cc3)o2)cc1	1.6µM*	20%	2%	u	u	27%
O=C(O)C1CCN(C(=O)COc2ccc3c(c2)oc(=O)c2ccccc23)CC1	2%	x	5%	u	-2%	12%
Cc1c(NC(=O)/C(C#N)=C\c2cccs2)c(=O)n(-c2ccccc2)n1C	-2%	15%	2%	-5%	-7%	6%
Cc1ccc(NC(=O)N/C=C/c2ccco2)c(C)c1	1%	10%	4%	u	-1%	15%
Cc1cc(=O)oc2cc(NC(=O)c3cc4ccccc4o3)ccc12	u	7%	u	-17%	21%	u
CCCn1c(Oc2ccccc2)nc2c1c(=O)n(C)c(=O)n2C	0%	x	-7%	6%	-1%	u
COc1ccc(N2CCN(c3c4c(nc5nncn35)CCC4)CC2)cc1	x	-45%	x	-9%	x	x
COc1ccccc1C(=O)Nc1ccc2c(c1)nc(CCNC(=O)c1ccccc1)n2C	-19%	x	-10%	15µM*	2%	u
C[C@H](CO)N1C[C@H](C)[C@@H](CN(C)S(=O)(=O)c2ccc(F)cc2)Oc2ccc(NS(=O)(=O)c3ccccc3)cc2C1=O	x	x	-3%	x	x	-6%
N#C/C(=C\c1ccc(N2CCOCC2)o1)c1ccccc1	u	13µM*	u	2.1µM*	u	u
CCN(c1ccccc1)S(=O)(=O)c1ccc(C(=O)N(CCCN(C)C)c2nc3c(C)cccc3s2)cc1	3%	x	0%	3%	-5%	14%
CCOc1ccc(NC(=O)c2cc(-c3ccc(C)c(F)c3)on2)c([N+](=O)[O-])c1	x	x	x	5%	x	x
CC(=O)Oc1ccc(C(=O)Cc2ccccn2)c(O)c1	-1%	-5%	1%	17µM*	-3%	u
CC(=O)Oc1oc(-c2ccccc2)nc1C=Nc1ccccc1	-6%	6%	4%	-19%	17%	23%
Cc1ccc(-c2nc3ccccc3[nH]2)cn1	u	x	u	15µM*	u	u
COC(=O)c1cccc(NC(N)=S)c1	1%	-4%	-2%	-2%	-15%	-8%
COc1cccc(-c2noc(-c3ccc(Br)o3)n2)c1	2.5µM*	22µM*	u	3µM*	1.4µM*	u
Cc1ccsc1/C=N/N=C/c1sccc1C	4µM*	x	u	1.1µM*	1.6µM*	u
COc1cc(NC(=O)c2ccc(OCc3c(C)noc3C)c(OC)c2)cc(OC)c1	x	x	5%	x	x	21µM*
CS(=O)(=O)N1CCN(c2ccccc2NC(=O)c2cc(Br)ccc2Cl)CC1	0%	-11%	-12%	-1%	-2%	u
CCOC(=O)c1c(NC(=O)CN2CCN(C(=O)c3ccco3)CC2)sc(C(N)=O)c1C	-7%	-3%	0%	2%	-1%	23µM*
